# Experimental data published in PubChem BioAssay (NCATS).
# Inconclusive results are not listed. A call without a number means that no potency is given here. A number with no mark means an inactive call. Calls of active or inactive are those of the source. Calls follow the shape of the dose curve; as a rule, active = well fitted curve in the direction sought with a large enough effect; inconclusive = small, poorly fitted or top-dose-only effect, or another doubt; inactive = no such curve, though single readings can be large; an effect the other way counts as inactive or inconclusive.
# Experiments:
# [1] = Viability qHTS for spleen associated tyrosine kinase inhibitor (SYKi) naive MV4-11 cells (AID 1963823); also: nearly all actives have a fitted effect of over 40% in size; also: potency is read from the fitted curve at half-maximal effect
# In short: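 Compounds were dispensed acoustically onto plates, MV4-11 cells (SYKi-naive) added at 500 per well, and plates incubated 72 hr at 37 C. CellTiter-Glo was added and luminescence measured after 10 min.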
# [2] = Cellular viability qHTS for adrenocortical cancer (ACC) cell line NCI-H295R (AID 1963990); also: nearly all actives have a fitted effect of over 60% in size
# In short: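 Readout: CellTiter-Glo luminescence, 20 min RT. Exposure: 48 h, 37C/5% CO2. Cells: NCI-H295R, ITS-DMEM serum-free. Range: up to 46 uM. Analysis: 4PL fit, IC50 plus efficacy.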
# [3] = Viability qHTS for spleen associated tyrosine kinase inhibitor (SYKi) drug resistant MV4-11 cells (AID 1963824); also: nearly all actives have a fitted effect of over 35% in size; also: potency is read from the fitted curve at half-maximal effect
# In short: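 CellTiter-Glo luminescence, read 10 min after reagent addition, reports viability after a 72 hr compound exposure. Cells are an MV4-11 line made resistant to SYK inhibition, seeded at 500 per well onto compound-containing plates.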
smiles,measurement,setting,value
O=S(c1cc(Cl)cc(Cl)c1O)c1cc(Cl)cc(Cl)c1O,Potency,[1],inactive
CC(NCc1ccc(OCc2cccc(F)c2)cc1)C(N)=O (configuration not stated),Potency,[1],inactive
COc1ccc(CNC(=O)c2sc3nc(C)cc(C)c3c2N)cc1,Potency,[1],inactive
CC(OC1OCCN(Cc2n[nH]c(=O)[nH]2)C1c1ccc(F)cc1)c1cc(C(F)(F)F)cc(C(F)(F)F)c1 (configuration not stated),Potency,[1],9.2 µM (active)
CNc1cccc(CCOc2ccc3c(c2)CN(CC(F)(F)F)C(=O)[C@H](CC(=O)O)C3)n1,Potency,[1],inactive
CC(C)C1(O)NC(=O)C(CC2(O)c3ccccc3N3C(=O)C(C)(C)NC32)n2c1nc1ccccc1c2=O (configuration not stated),Potency,[1],inactive
C=C1CCC2C(C)(COC(C)=O)CCCC2(C)C1CCC(C)CC(=O)O (configuration not stated),Potency,[1],inactive
C=CC1(C)CC2CCC3C(C)(C(=O)O)CCCC3(C)C2=CC1=O (configuration not stated),Potency,[1],inactive
CN1CCC(c2c[nH]c3ccc(NC(=O)c4ccc(F)cc4)cc23)CC1,Potency,[1],inactive
O=C(O)c1ccncc1Nc1nn(CCN2CCC(F)(F)CC2)c2ccc(F)cc12,Potency,[1],inactive
COc1cc(CC(COC2OC(CO)C(O)C(O)C2O)c2cc(/C=C/CO)cc(OC)c2O)ccc1O (configuration not stated),Potency,[1],inactive
COc1ccc2c(c1)N1C(=O)C[C@@]34C=CC[N@+]5([O-])CC[C@H]2[C@H](CC3)[C@@]145,Potency,[1],6.4 µM (active)
CC[C@H](Nc1ncnc2nc[nH]c12)c1nc2cccc(F)c2c(=O)n1-c1ccccc1,Potency,[2],inactive
CC1=C(CCC(C)O[C@@H]2O[C@H](CO)[C@@H](O)[C@H](O)[C@H]2O)C(C)(C)CCC1=O (some centres not stated),Potency,[1],inactive
same,Potency,[3],inactive
C=C1C(O)C(O)C2(CC3C(C)=CCC4C(C)(C(=O)O)CCCC34C)OC2C1O (configuration not stated),Potency,[1],inactive
same,Potency,[3],inactive
CC1(C)C2CC[C@]3(C)C(C(=O)C=C4[C@H]5C[C@@](C)(C(=O)O)CC[C@]5(C)CC[C@]43C)[C@@]2(C)CC[C@@H]1O (some centres not stated),Potency,[1],inactive
same,Potency,[3],inactive
COc1ccc(CCc2nc3cc(-c4c(C)noc4C)ccc3n2CC(C)N2CCOCC2)cc1Cl (configuration not stated),Potency,[1],4.11 µM (active)
same,Potency,[3],5.17 µM (active)
CCN1CCN(Cc2ccc(-c3cc4c(NC(C)c5ccccc5)ncnc4[nH]3)cc2)CC1 (configuration not stated),Potency,[1],0.92 µM (active)
same,Potency,[3],1.3 µM (active)
CC1(C)CC[C@]2(C(=O)OC3OC(CO)C(O)C(O)C3O)CC[C@]3(C)C(=CCC4[C@@]5(C)CC[C@H](OC6OC(C(=O)O)C(O)C(O)C6O)C(CO)(CO)C5CC[C@]43C)[C@@H]2C1 (some centres not stated),Potency,[1],0.693 µM (active)
same,Potency,[3],0.438 µM (active)
C=C1CC2OC(=O)C(=C)C2C(O)/C=C(\C)CCC1O (configuration not stated),Potency,[1],18.4 µM (active)
same,Potency,[3],13 µM (active)
C=C1C[C@]23C[C@H]1CC[C@H]2[C@@]12C=C[C@H](O)[C@@](C)(C(=O)O1)[C@H]2[C@@H]3C(=O)O,Potency,[1],inactive
same,Potency,[3],inactive
CC(=O)O[C@@H]1CC2C(C)(C)C(=O)C=C[C@]2(C)C2CC[C@@]3(C)[C@H](c4ccoc4)OC(=O)[C@H]4O[C@]43[C@@]21C (some centres not stated),Potency,[1],10 µM (active)
same,Potency,[3],7.09 µM (active)
COc1cc2ncnc(Nc3cccc(O)c3)c2cc1OC,Potency,[1],0.411 µM (active)
same,Potency,[3],0.651 µM (active)
C/C=C/C1=CC2=C(CO1)C(=O)C(C)(O)C(OC(=O)c1c(C)cc(OC)cc1O)C2 (configuration not stated),Potency,[1],6.4 µM (active)
same,Potency,[3],4.04 µM (active)
C[C@@H]1O[C@@H](O[C@@H]2[C@@H](O)[C@@H](O)[C@H](O[C@@H]3[C@@H](O)[C@@H](O[C@]4(CO)O[C@H](CO)[C@@H](O)[C@@H]4OC(=O)/C=C/c4ccc(O)cc4)O[C@H](CO)[C@H]3OC(=O)/C=C/c3ccc(O)cc3)O[C@H]2C)[C@H](O)[C@H](O)[C@H]1O,viability (% of control),[1],81.6% [at 9.25 µM]
same,"viability, % of control",[3],117% [at 9.25 µM]
O=C(COc1ccc(C(=O)c2ccccc2)cc1)NC1CCN(Cc2ccccc2)CC1,Potency,[1],9.2 µM (active)
same,Potency,[3],7.31 µM (active)
C[C@]1(O)CC[C@@H]2C(C(=O)O)=CO[C@@H](O[C@@H]3O[C@H](CO)[C@@H](O)[C@H](O)[C@H]3O)[C@@H]21,Potency,[1],inactive
same,Potency,[3],inactive
CN(C)CC1CCn2c(c(C3=C(c4cn(C)c5ccccc45)C(=O)NC3=O)c3ccccc32)C1 (configuration not stated),Potency,[1],1.46 µM (active)
same,Potency,[3],2.91 µM (active)
C=C[C@H]1[C@H](O[C@@H]2O[C@H](CO)[C@@H](O)[C@H](O)[C@H]2O)OC=C(C(=O)OC)[C@H]1CCOC(=O)c1cc(O)c(O)c(O)c1,Potency,[1],inactive
same,Potency,[3],inactive
COc1cc([C@H]2c3cc(O)c(OC)cc3C[C@@H](CO[C@@H]3O[C@H](CO)[C@@H](O)[C@H](O)[C@H]3O)[C@@H]2CO)ccc1O,Potency,[1],inactive
same,Potency,[3],inactive
